Source: PubChem BioAssay (NCI)
Compounds without any hit were thinned out: in the full panel of roughly 83,000, 20% have a hit.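 Single-concentration screen, 48 h exposure, 96-well plates. Endpoint: percent growth. Below 10 = active.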 Activity calls are given as the source filed them.

Experiments:
Assay in all cases: NCI-60 one-dose screen, 48 h (100 = growth as untreated, 0 = no growth, -100 = all killed)
Conditions in all cases: 10 µM unless noted
HCT-15 colon = test system: HCT-15 colon
HT29 colon = test system: HT29 colon
SNB-75 CNS = test system: SNB-75 CNS
SNB-19 CNS = test system: SNB-19 CNS
PC-3 prostate = test system: PC-3 prostate
SK-MEL-5 melanoma = test system: SK-MEL-5 melanoma
UACC-62 melanoma = test system: UACC-62 melanoma
LOX IMVI melanoma = test system: LOX IMVI melanoma
SK-MEL-28 melanoma = test system: SK-MEL-28 melanoma
U251 CNS = test system: U251 CNS

Measured: growth

CC(=O)[O][Hg][c]1c(N)c(C)cc(C)c1F
active: HCT-15 colon -14.2% | HT29 colon 10% | LOX IMVI melanoma -70.1% | SK-MEL-28 melanoma -39.1%
inactive: SNB-75 CNS 32% | SNB-19 CNS 112% | PC-3 prostate 51.9% | SK-MEL-5 melanoma 41% | UACC-62 melanoma 27.8%

C=CCCCCCCCCC(=O)[O-].C=CCCCCCCCCC(=O)[O-].[Zn+2]
inactive: HCT-15 colon 101% | HT29 colon 105% | SNB-75 CNS 103% | U251 CNS 89% | PC-3 prostate 85.7% | SK-MEL-5 melanoma 113% | UACC-62 melanoma 99.4% | LOX IMVI melanoma 90.5% | SK-MEL-28 melanoma 104%

CN(C)CCCOc1ccc2c(c1)c(C(=O)C(=O)NCCO)cn2Cc1ccccc1
inactive: HCT-15 colon 105% | HT29 colon 107% | SNB-75 CNS 97.4% | SNB-19 CNS 102% | U251 CNS 96.4% | SK-MEL-5 melanoma 99.8% | UACC-62 melanoma 100% | LOX IMVI melanoma 93% | SK-MEL-28 melanoma 118%

CC[C@]12C=CCN3CC[C@@]4(c5ccc(OC)cc5N(C)[C@H]4[C@@](O)(C(=O)OC)[C@@H]1OC(=O)CCCC[P+](c1ccccc1)(c1ccccc1)c1ccccc1)[C@@H]32
inactive: HCT-15 colon 99.3% | SNB-19 CNS 12.7% | U251 CNS 10.9% | LOX IMVI melanoma 18.5% | SK-MEL-28 melanoma 12.5%
active: HT29 colon 2.65% | SNB-75 CNS -12.8% | SK-MEL-5 melanoma -72.9% | UACC-62 melanoma -6.54%

C[N+]12CN3CN(CN(C3)C1)C2
inactive: HCT-15 colon 110% | HT29 colon 99.3% | SNB-75 CNS 46.8% | U251 CNS 100% | PC-3 prostate 81.3% | SK-MEL-5 melanoma 112% | UACC-62 melanoma 104% | LOX IMVI melanoma 99.7% | SK-MEL-28 melanoma 106%

Cc1ccc(C(Cc2ccccc2)NCCO)cc1 (stereo unspecified)
inactive: HCT-15 colon 103% | HT29 colon 65.4% | SNB-75 CNS 87.1% | SNB-19 CNS 99.3% | U251 CNS 87.8% | SK-MEL-5 melanoma 98.4% | UACC-62 melanoma 94.7% | LOX IMVI melanoma 100% | SK-MEL-28 melanoma 61.9%

O=C(NCCN1CC1)C(=O)NCCN1CC1
inactive: HCT-15 colon 95.2% | HT29 colon 68.9% | SNB-75 CNS 76% | SNB-19 CNS 101% | PC-3 prostate 93.2% | SK-MEL-5 melanoma 94.6% | UACC-62 melanoma 91.7% | LOX IMVI melanoma 80.2% | SK-MEL-28 melanoma 102%

CCOP(=O)(NC[C@H]1O[C@](O)(CO)[C@@H](O)[C@@H]1O)OCC
inactive: HCT-15 colon 100% | HT29 colon 96.2% | SNB-75 CNS 80.2% | SNB-19 CNS 97% | U251 CNS 101% | SK-MEL-5 melanoma 96.5% | UACC-62 melanoma 99.8% | LOX IMVI melanoma 92.8% | SK-MEL-28 melanoma 116%

COC(=O)C1OC(Oc2ccc(N(CCCl)CCCl)cc2)C(OC(C)=O)C(OC(C)=O)C1OC(C)=O (stereo unspecified)
inactive: HCT-15 colon 83.3% | HT29 colon 80.7% | SNB-75 CNS 59.2% | SNB-19 CNS 92.6% | PC-3 prostate 78% | SK-MEL-5 melanoma 92.1% | UACC-62 melanoma 79.6% | SK-MEL-28 melanoma 83.5%

COc1ccc(C(=O)c2sc3nc4c(cc3c2N)N2CCC4CC2)cc1OC
inactive: HCT-15 colon 96.4% | HT29 colon 105% | SNB-75 CNS 83.9% | SNB-19 CNS 108% | U251 CNS 84.9% | SK-MEL-5 melanoma 48.2% | UACC-62 melanoma 89.9% | LOX IMVI melanoma 85.4% | SK-MEL-28 melanoma 96.1%

COc1ccc(S(=O)(=O)Nc2c(/C=C\c3cc(OC)c(OC)c(OC)c3)ccc(OC)c2O)cc1OC
active: SK-MEL-5 melanoma -34.9%
inactive: HCT-15 colon 15.6% | HT29 colon 10% | SNB-75 CNS 43.8% | SNB-19 CNS 39% | U251 CNS 12.9% | UACC-62 melanoma 45.2% | LOX IMVI melanoma 21.6% | SK-MEL-28 melanoma 58.6%

CC(=O)O[C@H]1CC[C@]2(C)[C@H]3CC[C@]4(C)[C@@H](OC(C)=O)CC[C@H]4[C@@H]3[C@@H](C)[C@]2(O)C1
inactive: HCT-15 colon 108% | HT29 colon 106% | SNB-75 CNS 92.5% | SNB-19 CNS 111% | U251 CNS 111% | SK-MEL-5 melanoma 106% | UACC-62 melanoma 98.4% | SK-MEL-28 melanoma 117%

COc1ccc(/C=C\c2cc(OC)c(OC)c(OC)c2)cc1NC(=O)/C=C/c1ccc(OC)c(OC)c1
active: SK-MEL-5 melanoma 5.07%
inactive: HCT-15 colon 29.7% | HT29 colon 15.7% | SNB-75 CNS 16% | SNB-19 CNS 36.6% | U251 CNS 35.4% | UACC-62 melanoma 36.6% | LOX IMVI melanoma 30.8% | SK-MEL-28 melanoma 51.8%

CC1(C)N=C(N)N=C(N)N1c1ccc(CCC(=O)Nc2ccc(S(=O)(=O)F)cc2)c(Cl)c1
inactive: HCT-15 colon 48% | HT29 colon 15.5% | SNB-75 CNS 59.4% | SNB-19 CNS 42% | U251 CNS 35% | SK-MEL-5 melanoma 22.2% | UACC-62 melanoma 16.9% | LOX IMVI melanoma 15.3% | SK-MEL-28 melanoma 50.4%

C=C1C(=O)O[C@H]2[C@H]1CC/C(COC(=O)C(=O)c1cn(Cc3ccccc3)c3ccccc13)=C\CC[C@@]1(C)O[C@@H]21
active: HCT-15 colon -45.6% | HT29 colon -40.2% | SNB-19 CNS 3.39% | U251 CNS -88.7% | PC-3 prostate -57.9% | SK-MEL-5 melanoma -96.6% | UACC-62 melanoma -87.4% | LOX IMVI melanoma -93.3% | SK-MEL-28 melanoma -47.1%

CC[C@H](C)[C@H](NC(=O)c1nccn1C)C(=O)N(C)[C@H](C[C@@H](OC(C)=O)c1nc(C(=O)N[C@@H](Cc2ccccc2)C[C@H](C)C(=O)OC)cs1)C(C)C
inactive: HCT-15 colon 10.5% | SNB-19 CNS 37.3% | PC-3 prostate 25.2% | UACC-62 melanoma 55.7% | LOX IMVI melanoma 17.6% | SK-MEL-28 melanoma 51.2%
active: HT29 colon -6.75% | U251 CNS 9.94% | SK-MEL-5 melanoma -0.799%

Fc1c[c-]c(-c2ccccn2)c(F)c1.[CH3-].[Pt+2].c1ccc([PH+](c2ccccc2)c2ccccn2)cc1
active: HCT-15 colon -36.7% | HT29 colon -13% | U251 CNS 6.42% | SK-MEL-5 melanoma -75.3% | UACC-62 melanoma -30.5% | LOX IMVI melanoma -95.3% | SK-MEL-28 melanoma -21.9%
inactive: SNB-19 CNS 26% | PC-3 prostate 15.4%

O=C1C(N2CC2)=C(N2CC2)C(=O)C(N2CC2)=C1N1CC1
active: HCT-15 colon 2.19% | HT29 colon 2.38% | SNB-75 CNS -52.6% | U251 CNS -63.6% | PC-3 prostate 7.53% | SK-MEL-5 melanoma -76.7% | UACC-62 melanoma -84.6% | LOX IMVI melanoma -61.5% | SK-MEL-28 melanoma -51.8%

COc1cc(NCCCN=C(N)N)c2ncccc2c1
inactive: HCT-15 colon 98.6% | HT29 colon 83.9% | SNB-19 CNS 81.8% | U251 CNS 58.5% | PC-3 prostate 83.7% | SK-MEL-5 melanoma 72.1% | UACC-62 melanoma 90.3% | LOX IMVI melanoma 104% | SK-MEL-28 melanoma 99.6%

COc1ccc(C2=N[C@@H](Cc3ccccc3)C(=O)Nc3ccsc32)cc1
inactive: HCT-15 colon 34.7% | HT29 colon 17.9% | SNB-19 CNS 69.8% | U251 CNS 42.7% | PC-3 prostate 59.1% | SK-MEL-5 melanoma 34.9% | UACC-62 melanoma 16.9% | LOX IMVI melanoma 47.6% | SK-MEL-28 melanoma 54.5%

Fc1cccc(NCOOC2(OOCNc3cccc(F)c3)CCCCC2)c1
inactive: HCT-15 colon 99.2% | HT29 colon 96% | SNB-19 CNS 96.2% | U251 CNS 102% | PC-3 prostate 88.9% | SK-MEL-5 melanoma 95.2% | UACC-62 melanoma 104% | SK-MEL-28 melanoma 109%
active: LOX IMVI melanoma -68.9%

COc1ccc(C(O)(C(=O)O)c2ccc(OC)cc2)cc1
inactive: HCT-15 colon 95.7% | HT29 colon 81.4% | SNB-19 CNS 96.9% | U251 CNS 93.9% | PC-3 prostate 77.8% | SK-MEL-5 melanoma 93.6% | UACC-62 melanoma 85.7% | LOX IMVI melanoma 93.6% | SK-MEL-28 melanoma 103%

CC1=C(O)[C@@](C)(CCCCC[C@H](C)CCCCc2ccc(O)cc2)OOC1=O
inactive: HCT-15 colon 98.3% | HT29 colon 105% | SNB-19 CNS 101% | U251 CNS 92.8% | PC-3 prostate 75.4% | SK-MEL-5 melanoma 102% | UACC-62 melanoma 79.2% | LOX IMVI melanoma 69.8% | SK-MEL-28 melanoma 114%

C=CC[PH+](c1ccccc1)c1ccccc1.C=CC[PH+](c1ccccc1)c1ccccc1.[Cl][Pt][Cl]
active: LOX IMVI melanoma -6.81%
inactive: HCT-15 colon 31.4% | HT29 colon 41.1% | SNB-19 CNS 70.5% | U251 CNS 37.5% | PC-3 prostate 54.4% | SK-MEL-5 melanoma 85.8% | UACC-62 melanoma 52.9% | SK-MEL-28 melanoma 28.4%

CNC(=O)Oc1ccc2c(c1)OCO2
inactive: HCT-15 colon 101% | HT29 colon 104% | SNB-19 CNS 98.9% | U251 CNS 99% | PC-3 prostate 102% | SK-MEL-5 melanoma 101% | UACC-62 melanoma 99.4% | LOX IMVI melanoma 103% | SK-MEL-28 melanoma 108%

CC12CCC(O)CC1=CCC1C2CCC2(C)C(O)CCC12 (stereo unspecified)
inactive: HCT-15 colon 105% | HT29 colon 101% | SNB-19 CNS 86.7% | U251 CNS 105% | PC-3 prostate 94.1% | SK-MEL-5 melanoma 98.2% | UACC-62 melanoma 102% | LOX IMVI melanoma 99.5% | SK-MEL-28 melanoma 106%

O=C([O][Hg][CH2]C1COCC([CH2][Hg][O]C(=O)c2ccccc2)O1)c1ccccc1 (stereo unspecified)
active: HCT-15 colon -83%
inactive: HT29 colon 50.4% | SNB-19 CNS 102% | U251 CNS 58.9% | PC-3 prostate 91.9% | SK-MEL-5 melanoma 102% | UACC-62 melanoma 91% | LOX IMVI melanoma 11.4% | SK-MEL-28 melanoma 115%
